An excerpt weighted towards active compounds, which were near 3.5% of everything screened.
MITF primary = MITF inhibitors, primary screen, biochemical, AlphaScreen, human. Microphthalmia-associated transcription factor (Homo sapiens), O75030. AlphaScreen MITF homodimerization, bead proximity signal. inhibition, % at 2.6 µM. 0.91% of 650,000 active; in the data active = inhibition above about 50%;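 also: 0% = vehicle wells with protein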
Target sequence (O75030 whole entry, looked up): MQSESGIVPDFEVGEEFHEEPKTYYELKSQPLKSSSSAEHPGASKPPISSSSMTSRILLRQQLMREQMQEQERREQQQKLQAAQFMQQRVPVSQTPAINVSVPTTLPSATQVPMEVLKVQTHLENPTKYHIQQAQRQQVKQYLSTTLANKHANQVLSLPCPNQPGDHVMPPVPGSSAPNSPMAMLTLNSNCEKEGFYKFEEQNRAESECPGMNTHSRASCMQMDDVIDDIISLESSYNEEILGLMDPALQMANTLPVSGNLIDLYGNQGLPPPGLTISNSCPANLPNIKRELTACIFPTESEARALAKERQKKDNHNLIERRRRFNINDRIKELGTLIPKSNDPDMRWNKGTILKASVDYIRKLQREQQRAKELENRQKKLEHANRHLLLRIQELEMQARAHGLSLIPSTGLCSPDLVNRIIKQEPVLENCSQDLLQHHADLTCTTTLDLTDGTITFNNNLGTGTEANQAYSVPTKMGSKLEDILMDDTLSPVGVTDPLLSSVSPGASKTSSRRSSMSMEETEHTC
GPR151 activ = activators of human GPR151, primary screen, cell-based, PathHunter beta-arrestin, luminescence; PathHunter beta-arrestin GPR151 cells; activation, % at 11.2 µM; 1% of 650,000 active; in the data active = activation above about 4.9%;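 also: 0% = median of compound wells and 100% = cells with positive control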
TEAD-YAP inh = TEAD-YAP interaction inhibition, primary screen, TEAD-YAP interaction inhibitor project, luminescence, HEK-TIYL cells. inhibition, % at 9.12 µM. 1.4% of 640,000 active. TEAD-Gal4/YAP UAS-luciferase luminescence. AID 1259422, 2018; in the data active = inhibition above about 32%;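 also: 0% = median of test compound wells and 100% = reference inhibitor wells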
FBW7 act = FBW7 E3 ligase activators, primary screen, biochemical, AlphaScreen, human | AlphaScreen FBW7–phospho-cyclin E peptide binding, activator screen | normalized activity (activation), % at 26.1 µM | 0.13% of 650,000 active | AID 1259310, 2017; in the data active = normalized activity above about 1.9%;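 also: purified mutant Fbw7 with reduced substrate affinity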
GPR151 confirm = GPR151 activators, triplicate retest, confirmation, cell-based, PathHunter beta-arrestin, luminescence | 6,700 tested, under 10 active | activation, % at 11.2 µM | shares compounds with GPR151 activ | GPR151 PathHunter beta-arrestin cells, 90 min; % of EA-reagent control over plate median;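 active = mean percent activation across replicates above the confirmation screen cutoff of 4.91%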
GPR119 counter = GPR119 activators in beta-arrestin cells, counter-screen for GPR151 activator project, cell-based, PathHunter beta-arrestin, luminescence, triplicate. activation, % at 11.2 µM. 90 min; 0 = compound-well median, 100 = enzyme-acceptor control. shares compounds with GPR151 activ. AID 1508611, 2020. 0.3% of 6,700 active;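 active = mean percent activation in the counterscreen above 29.09%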;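 also: counterscreen on off-target GPR119 to flag nonselective hits from the GPR151 activator screen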
Numbers without * were called inactive; · = not tested or not shown; ! = not active in a repeat.

SMILES	MITF primary	GPR151 activ	TEAD-YAP inh	FBW7 act	GPR151 confirm	GPR119 counter
O=S(=O)(c1ccc(F)c(F)c1)N1CCCc2ccccc21	18.5	0.8	9.5	0.6	·	·
COc1ccccc1CNC(=O)C/C(C)=N/NC(=O)c1cc(Cl)ccc1O	-6.4	0.4	-19.3	0.2	·	·
Cc1nn(Cc2ccc(C(=O)NC3CCCC3)o2)c(C)c1[N+](=O)[O-]	-0.2	5.5*	6.5	0.0	-0.9	-15.3
COc1cc([N+](=O)[O-])ccc1NC(=S)NNC(=O)c1ccc(Br)s1	11.4	-0.3	5.3	0.0	·	·
O=C1N[C@@H](Cc2ccc(Cl)cc2)C(=O)N2CCN(C(=O)c3cc(Cl)cc(Cl)c3)C[C@H]12	1.2	15.5*	-6.0	-0.1	1.3	10.1
CN(C)c1ccc(NC(=O)CCN2C(=O)C3C4C=CC(C4)C3C2=O)cc1 (configuration not stated)	-0.7	5.2*	-14.6	0.1	0.4	-14.2
COc1ccc(/C(C)=N/NC(=O)CNC(=O)c2ccccc2O)cc1	4.2	5.3*	-6.3	0.2	-0.5	-7.6
COc1ccc(-c2nc(-c3ccncc3)no2)cc1	2.1	-0.4	-42.6	-0.1	·	·
O=C(Cn1c(-c2cccnc2)nc2ccccc21)NCc1ccccc1Cl	6.7	5.6*	-7.7	-0.2	0.2	2.4
COc1ccc(CN2CCC(C(=O)N3CCc4ccccc4C3)CC2)cc1	29.7	0.4	2.2	0.1	·	·
CC(C)(C)c1ccc(C(=O)N/N=C/c2ccc(O)c([N+](=O)[O-])c2)cc1	-2.7	5.1*	-31.9	0.0	0.1	0.3
COc1ccc(-c2nnc3sc(NC(=O)c4ccccc4C)nn23)cc1OC	-0.1	8.8*	-2.2	0.0	0.5	1.2
O=[N+]([O-])c1ccc(C(O)CNCCCN2CCOCC2)cc1 (configuration not stated)	-1.3	7.0*	11.6	-0.1	-1.1	-11.2
CN(C1CCC(=O)N(Cc2ccc3ccccc3c2)CC1)C1CCOC1 (configuration not stated)	0.4	1.2	-0.1	0.0	·	·
O=C1C(=O)N(CCCN2CCOCC2)C(c2cccnc2)/C1=C(/O)c1ccc(Br)cc1 (configuration not stated)	2.9	9.1*	11.8	0.1	-1.2	-13.1
CCc1cccc(C)c1NC(=O)C(C)C	16.5	-1.4	-5.1	0.7	·	·
Oc1oc(-c2ccccc2Br)nc1C=Nc1ccccc1Cl	-6.9	5.0*	3.2	-0.1	0.1	2.9
O=C(O)CNS(=O)(=O)Cc1ccccc1	-6.9	-1.5	-1.9	0.1	·	·
COc1ccccc1NC(=O)C1CC(=O)OC12CCOC(C)(C)C2 (configuration not stated)	-3.6	6.5*	-19.2	0.2	-0.3	7.2
CC(C)CNc1nnnc2c1cnn2-c1ccccc1	-2.9	9.6*	-38.9	0.0	0.7	3.5
CCC(=O)NC(Nc1ccccc1F)C(Cl)(Cl)Cl (configuration not stated)	17.2	0.1	-0.9	0.2	·	·
CCCC(CCC)=NNC(=O)c1ccc(Br)cc1	8.2	0.1	-23.5	0.7	·	·
CC(=O)Nc1nc(C(=O)Nc2ccc3nc[nH]c3c2)cs1	4.4	0.3	8.3	0.0	·	·
CCC(=O)N1c2ccccc2NC2=C(C(=O)CC(C)(C)C2)C1c1ccc(Cl)cc1 (configuration not stated)	0.3	5.1*	10.5	-0.2	-0.3	-17.3
CC1(C(=O)NNC(=O)Nc2cccc([N+](=O)[O-])c2)CC1(Cl)Cl (configuration not stated)	7.4	6.4*	0.6	0.2	-0.4	-0.5
SMILES	MITF primary	GPR151 activ	TEAD-YAP inh	FBW7 act	GPR151 confirm	GPR119 counter
CCCn1c2ccccc2c2nnc(SCC(=O)N(c3ccccc3)c3ccccc3)nc21	9.5	-0.1	3.3	0.1	·	·
Cc1nc(-c2cn[nH]c2-c2ccc(O)c(C)c2O)cs1	15.2	0.5	24.4	0.1	·	·
CN(C)c1cccc(C(=O)OCc2nnc(-c3ccccc3)o2)c1	-2.3	6.6*	3.5	0.0	-0.7	-0.9
O=C(CCCOc1ccccc1)Nc1ccc(S(=O)(=O)Nc2ncccn2)cc1	0.2	-1.6	-5.5	-0.3	·	·
CC(Oc1ccccc1)C(=O)Nc1ccc(F)cc1F (configuration not stated)	-14.4	5.3*	7.4	-0.1	-0.6	-3.4
Cc1ccc(NC(=O)c2ccccc2NC(=O)c2ccc(S(=O)(=O)N3CCc4ccccc43)cc2)c(C(=O)c2ccccc2)c1	-3.6	8.7*	1.0	-0.1	0.3	11.5
COc1ccc(C(=O)NCCc2sc(-c3ccccc3)nc2C)cc1	-6.5	5.2*	-5.2	0.1	-0.4	0.9
COc1ccc(NC(=O)C2CC(=O)NC(Nc3ccc(C)cc3C)=N2)cc1 (configuration not stated)	6.9	12.0*	7.4	0.0	0.6	-12.8
COc1ccc(C(=O)CSc2nc3ccccc3c(=O)n2-c2ccc(Cl)cc2)cc1	-12.8	-1.3	-2.7	-0.2	·	·
CCC(C)C(=O)Nc1ccc(O)cc1C(=O)O (configuration not stated)	13.1	-2.2	-5.4	0.2	·	·
COc1ccc(C(=O)NC(=S)N2CCOCC2)cc1	0.3	6.1*	10.3	-0.1	-0.8	6.5
COCCN1C(=O)/C(=C\c2cc(OC)ccc2OC)C(C(=O)OC)=C1C	6.2	1.5	0.5	0.9	·	·
CCn1c(SCC(=O)N2CCCCC2C)nnc1-c1cccs1 (configuration not stated)	-12.8	-0.9	-5.6	-0.1	·	·
CCCCOC(=O)COc1ccc2c(=O)c(Oc3cccc(C)c3)c(C(F)(F)F)oc2c1	19.6	0.4	-3.6	0.5	·	·
CCOc1cc(C2CC(=O)NC3=C2C(=O)CC(c2ccc(OC)c(OC)c2)C3)ccc1O (configuration not stated)	17.5	6.3*	-1.2	0.2	0.0	1.2
CCCCCNC(CC(=O)Nc1cc(C)ccc1C)C(=O)O (configuration not stated)	1.4	-0.8	7.1	-0.1	·	·
CCN(CC)c1ccc(/C=N/NC(=O)c2cc(Cl)ccc2O)c(O)c1	0.5	-0.9	-5.0	-0.1	·	·
O=C1CN(c2ccccc2NC(=O)NCCCc2ccccc2)CCN1	2.0	-0.7	10.7	-0.2	·	·
